Assay outcomes (PubChem BioAssay)
The list is not random: actives were taken first. Their share in the collection is about 2.7%.
14-3-3 Bad inh = disrupts binding of bovine 14-3-3 zeta to phospho-Bad peptide; P63103; TR-FRET 14-3-3zeta/Dy647-pBad peptide displacement, 1 h; inhibition, % at 21.7 µM; actives 0.71% (n = 220,000);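 active = inhibition above about 70%, limit read from the data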;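 note: 0% = full 14-3-3 plus peptide FRET controls and 100% = background without 14-3-3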
Target sequence (P63103 whole entry, looked up): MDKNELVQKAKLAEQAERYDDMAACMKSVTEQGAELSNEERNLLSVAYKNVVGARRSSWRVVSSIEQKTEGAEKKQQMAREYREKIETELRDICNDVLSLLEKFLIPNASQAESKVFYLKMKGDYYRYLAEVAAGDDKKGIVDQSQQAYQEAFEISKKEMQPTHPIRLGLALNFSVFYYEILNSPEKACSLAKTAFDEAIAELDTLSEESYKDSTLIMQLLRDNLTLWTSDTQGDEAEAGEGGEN
Pf gamet viab = inhibitors of late stage P. falciparum gametocyte viability; AID 743093; actives 0.065% (n = 150,000); P. falciparum stage V gametocytes, ATP luminescence, 24 h; inhibition, % at 10.9 µM;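 active = inhibition above the mean plus 3 SD of compounds within the control limits, set per campaign, cut at about 38% in these data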;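 note: 0% = DMSO wells and 100% = medium only without gametocytes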
Mcl1 Bid PPI = Mcl-1/Bid interaction inhibition | Q07820 | actives 0.97% (n = 220,000) | inhibition, % at 21.7 µM | TR-FRET Mcl-1/Bid-Dy647 peptide binding, 1536-well;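 active = compounds that cut the binding signal by more than half at the single screening dose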;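 note: His-tagged Mcl-1 with europium anti-His antibody binding Bid BH3 peptide; 0% = Mcl-1 plus peptide wells and 100% = peptide-only wells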
Mcl1-Noxa inh = disrupts binding of human Mcl-1 to Noxa peptide | Q07820 | TR-FRET Mcl-1/Noxa peptide binding, 2 h | inhibition, % at 21.7 µM | actives 1.5% (n = 220,000) | AID 1022;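 active = compounds that cut the protein-peptide binding signal by more than 50% relative to plate controls in a single-dose test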;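 note: His-tagged Mcl-1 with rhodamine Noxa BH3 peptide and terbium anti-His antibody; 0% = Mcl-1 plus Noxa peptide wells and 100% = peptide-only wells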
Mcl-1 Bim block = inhibitors of Bim-Mcl-1 interaction, human; actives 0.1% (n = 190,000); Q07820; Bead-based flow cytometry, Bim peptide-Mcl-1 binding; inhibition, % at 10 µM; in the data active = inhibition above about 40%;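 note: 0% = no compound tracer wells and 100% = peptide blocker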
eIF4E-4G inh = eIF4E/eIF4G interaction inhibition in translation initiation | AID 782 | P63073+Q04637 | actives 0.37% (n = 220,000) | inhibition, % at 21.7 µM | TR-FRET eIF4E-eIF4GI(517-606) binding, 2 h;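 active = inhibition above about 30%, limit read from the data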;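 note: 0% = full FRET control wells and 100% = background wells lacking eIF4GI fragment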
Starred values were filed as active, the others as inactive; · = no result shown.

SMILES | 14-3-3 Bad inh | Pf gamet viab | Mcl1 Bid PPI | Mcl1-Noxa inh | Mcl-1 Bim block | eIF4E-4G inh
COc1ccccc1N1C(=O)C2CC(C)=C(C)CC2C1=O (configuration not stated) | -7.2 | · | 1.5 | 13.9 | 1.0 | 2.4
O=C(c1ccc(CNS(=O)(=O)c2ccc(Br)cc2)cc1)N1CCCC1 | -0.8 | · | -33.4 | 4.0 | 42.0* | 6.5
COc1ccc(N/C(=C(/C(Cl)=C(Cl)Cl)[N+](=O)[O-])n2nnc3ccccc32)cc1OC | 23.9 | · | 74.6* | 35.6 | 2.0 | 0.4
COc1ccc(CC(=O)N2CCN(S(=O)(=O)c3cccs3)CC2)cc1OC | 3.8 | 6.7 | -22.9 | -7.2 | · | -4.8
O=C(O)c1ccc(-c2cccc([N+](=O)[O-])c2)o1 | 8.5 | 13.1 | -27.2 | 17.4 | · | -4.5
CCCCOc1ccccc1NC(=O)CC1SC(=NCC)N(CC)C1=O (configuration not stated) | 76.0* | · | -26.7 | -3.3 | -3.0 | 6.8
O=C(O)c1cccn2c(=O)c3ccccc3nc12 | 5.2 | · | -7.2 | -2.5 | -1.0 | -0.5
O=[N+]([O-])c1cc(/C=N\O)ccc1Oc1ccc(F)cc1 | 84.5* | 24.5 | -37.2 | -0.3 | 0.0 | 3.2
CCCCOc1ccc(Cc2c(Cl)nc(SC)nc2N2CCOCC2)cc1 | -14.9 | -0.8 | -15.2 | 5.9 | 45.0* | -1.6
O=C1/C(=C/c2ccc(O)c(O)c2)SC(=S)N1Nc1ccccc1 | 8.5 | · | -27.2 | 59.9* | 5.0 | 7.0
Cc1ccc(NC(=O)c2cc(N3C(=O)C=CC3=O)ccc2N2CCOCC2)cc1Cl | -27.3 | 2.1 | 11.0 | 56.4* | -19.0 | 4.5
COc1cc(/C=C2/SC(=S)N(CC3CCCO3)C2=O)ccc1O (configuration not stated) | -14.1 | -13.8 | 72.2* | 13.1 | -1.0 | 0.5
Cc1cc(C(=O)CN2C(=O)NC(CC(C)C)C2=O)c(C)n1-c1ccccc1F (configuration not stated) | -12.3 | · | -13.7 | 19.0 | -3.0 | 0.1
COc1ccccc1/C=C(/C(=O)OCC(=O)Nc1ccc(N(C)C)cc1)c1ccccc1 | -10.9 | -17.0 | -52.9 | 69.4* | -3.0 | 8.4
CC(C)Cn1c(S(=O)(=O)O)nc2ccccc21 | 3.5 | 12.3 | -32.6 | 7.5 | · | 1.8
CC12CN3CC(C)(CN(C1)C3c1ccccc1)C2O (configuration not stated) | -5.2 | -17.2 | 2.6 | 8.7 | -2.0 | 1.1
COc1cccc(N=c2oc3ccccc3cc2-c2nc3ccccc3[nH]2)c1 | 54.7 | · | 56.4* | 14.4 | -2.0 | -46.9
CC1=NOC(=O)/C1=C/c1ccc(-c2ccc(Cl)cc2)o1 | 51.0 | · | 67.2* | 67.0* | 0.0 | -18.1
Cc1nc2ccccc2n1CC(=O)NC1CCCCCC1 | -1.7 | -0.5 | -3.7 | 5.9 | · | -4.6
NC(=O)COC(=O)c1cccc(NS(=O)(=O)/C=C/c2ccccc2)c1 | 2.3 | -39.5 | -27.4 | 7.0 | 0.0 | 12.4
O=C(NCC1CCN(C(=O)c2ccc([N+](=O)[O-])cc2)CC1)C(=O)Nc1ccccc1 | -4.3 | · | 0.9 | 17.1 | 1.0 | -3.5
O=C1CN(C(=O)COC(=O)CNS(=O)(=O)c2ccccc2)c2ccccc2N1 | -10.4 | · | -29.6 | -0.2 | -2.0 | -0.2
CN(C)CCCN(C(=O)c1ccc(N2C(=O)CCC2=O)cc1)c1nc2c(F)cccc2s1 | 12.2 | 1.6 | 7.6 | 38.3 | -1.0 | -1.8
